Data on 40 compounds can be found in PubChem BioAssay (Tox21).

A number with no mark means an inactive call. The source made the active and inactive calls. Calls follow the shape of the dose curve; as a rule, active = well fitted activation curve with a large enough effect in the repeat runs; inconclusive = weak or mixed curves; inactive = flat fitted curve, though single readings scatter.
% is scaled to controls: 0 for no effect and ±100 for the full control effect; potency is read from the fitted curve at half-maximal effect.

The test is described as follows: A CellTox Green Cytotoxicity Assay to monitor cytotoxicity in HepG2 cells - 0 hour (AID 1224882). Also: nearly all actives have a fitted effect of over 35% in size. The conditions noted are these: CellTox Green fluorescence; series mostly up to 76.8 µM; cytotoxicity: at the top concentration. The source says:
National Center for Advancing Translational Sciences [NCATS]
NIH Chemical Genomics Center [NCGC]
U.S. Environmental Protection Agency [EPA]
National Institutes of Environmental Health Sciences [NIEHS]
National Toxicology Program [NTP]
Cell-based models are critical for drug discovery. Determining the natural cytotoxic effects resulting from test compounds is an essential research activity. A CellTox Green Cytotoxicity Assay to monitor cytotoxicity in real time of continues cell culture during 40 hours of the compound treatment was used to screen Tox21 10K library compounds in HepG2 cells. CellTox Green Cytotoxicity Assay is a nonlytic, homogeneous, biofluorescent method to measure cytotoxicity in cell culture after experimental manipulation. The assay system uses a proprietary asymmetric cyanine dye that is excluded from viable cells but preferentially stains the dead cell's DNA. […] Viable cells produce no appreciable increases in fluorescence. Therefore, the fluorescence signal produced by the binding interaction with dead cell DNA is proportional to cytotoxicity.
The mixture of HepG2 cell suspension and reagents were dispensed at 600cells/6 ul/well in 1536-well tissue culture treated black solid bottom plates using a Multidrop dispenser. After the assay plates were incubated at a 37 C/5% CO2 incubator for 5 hours, 23 nL of compounds dissolved in DMSO, positive and negative controls was transferred to the assay plate by a pintool work station. The plates were incubated at 37 C for 40 hours. The fluorescence intensity were measured at 0h, 8h, 16h, 24h, 32h and 40h time points using ViewLux plate reader during compound treatment.
For the compound `Cc1cccc2c1cc1ccc3cccc4ccc2c1c34`, the “cytotoxicity” value is -10.2%. Same read-out and setting: as for `CN1CCC(Nc2ncc3ncnc(Nc4ccc(F)c(Cl)c4)c3n2)CC1`, the figure is 1.49% [at 35.3 µM]; as for `Fc1ccc(C(c2ccc(F)cc2)N2CCN(C/C=C/c3ccccc3)CC2)cc1`, -0.455% [at 35.3 µM]; as for `CCCCCCCCCCCCCCCS(=O)(=O)Oc1ccccc1`, 4.35% [at 35.3 µM]. On the same count and under the same terms, as for `CCCCCCCCCCn1cc[n+](CCCCCCCCCC)c1C`, the figure is 1.74%. On to `CCCCC(CC)COP(=O)(O)OCC(CC)CCCC` (stereo not given), for which the Potency result is “inactive”. `CCC(C)(C)C1CCCCC1OC(C)=O` (stereo not given): the “cytotoxicity” value is 0.801%. On to `CN(C)[C@@H]1C(=O)C(C(N)=O)=C(O)[C@@]2(O)C(=O)C3=C(O)c4c(O)cccc4C[C@H]3C[C@@H]12`, for which the “cytotoxicity” value is -10.4% [at 35.3 µM]. On the same count and under the same terms, as for `O=C1c2ccccc2Cc2ccccc21`, the figure is 2.8%; as for `Nc1c(Cl)cc(Cl)cc1Cl`, -2.53%.

Regarding `COc1c(C)c2c(c(O)c1C/C=C(\C)CCC(=O)O)C(=O)OC2`, the “cytotoxicity” value is -0.884% [at 35.3 µM]. Same read-out and setting: as for `N#CSc1ccc(N)c([N+](=O)[O-])c1`, the figure is -10.2%; as for `Oc1ccc(N=Nc2ccccc2)cc1`, 2.29%.

In the case of `CCCN(CCC)c1c([N+](=O)[O-])cc(C(F)(F)F)c(N)c1[N+](=O)[O-]`, the “cytotoxicity” value is -1.42%. Take `O=C(c1ccc(O)cc1O)c1ccc(O)cc1O`: the Potency result was “inactive”. Consider `C=CC(=O)OCCn1c(=O)n(CCOC(=O)C=C)c(=O)n(CCOC(=O)C=C)c1=O`, for which the “cytotoxicity” value is -11.2%. Same read-out and setting: as for `CSc1ccc(C(=O)c2[nH]c(=O)[nH]c2C)cc1`, the figure is -3.66% [at 35.3 µM]. Regarding `ON=C1CCCC1`, the “cytotoxicity” value is -2.07%.

On to `CC(C)(C)c1ccc(C(=O)O)cc1`, for which the “cytotoxicity” value is 2.52%.

Turning to `CCCCCCCCCCCCc1ccc(O)cc1`, the “cytotoxicity” value was -1.37%.

`CC(NN)c1ccccc1` (stereo not given): the cytotoxicity was -2.26% [at 15.8 µM]. The same measure, in the same setting: as for `Cc1cc(CCN2CCN(c3nsc4ccccc34)CC2)cc2c1NC(=O)CC2(C)C`, the figure is 4.4%; as for `CC(C)OC(=O)c1cc2c(OCC(O)CNC(C)(C)C)cccc2[nH]1` (stereo not given), 20.3% [at 35.3 µM]; as for `CN(C)CCCOC1(Cc2ccccc2)CCCCCC1`, -12.3% [at 35.3 µM]. Still for that read-out and setting: as for `OCc1c[nH]c2ccccc12`, the figure is 1.5%; as for `Cc1ccc(-n2nc(C(C)(C)C)cc2NC(=O)Nc2ccc(OCCN3CCOCC3)c3ccccc23)cc1`, -12.8% [at 35.3 µM].

Turning to `Cc1onc(-c2c(Cl)cccc2Cl)c1C(=O)N[C@@H]1C(=O)N2[C@@H]1SC(C)(C)[C@@H]2C(=O)O`, the “cytotoxicity” value is 1.2% [at 35.3 µM]. The same measure, in the same setting: as for `C=C(C)C(=O)OCC[N+](C)(C)C`, the figure is -1.96%; as for `CCCC(C)c1ccccc1O` (stereo not given), 0.7%; as for `O=C(N/N=C/c1ccccc1O)c1ccncc1`, -5.21% [at 35.3 µM].

As to `CCCC(=O)OC[C@@H](OC(=O)CCC)[C@@H](OC(=O)CCC)[C@H](Cn1c2nc(=O)[nH]c(=O)c-2nc2cc(C)c(C)cc21)OC(=O)CCC`, the Potency was 16.9 µM (active). On to `CCCCCCCCCCCCCCCC[N+](C)(C)CCN(Cc1ccc(OC)cc1)c1ncccn1`, for which the “cytotoxicity” value was 9.32% [at 35.3 µM]. Same read-out and setting: as for `C[C@@H](NCCCc1cccc(C(F)(F)F)c1)c1cccc2ccccc12`, the figure is -0.448% [at 35.3 µM]; as for `On1ccccc1=S`, -3.3%. On the same count and under the same terms, as for `CCCC(c1cc(C(C)(C)C)c(O)cc1C)c1cc(C(C)(C)C)c(O)cc1C`, the figure is -7.23%; as for `Cc1oc(-c2ccccc2)nc1CCC(=O)c1ccc(CC2SC(=O)NC2=O)cc1` (stereo not given), -14.8% [at 35.3 µM]. Same read-out and setting: as for `C/C(=C(/OCCOc1ccc(Cl)cc1)c1ccc(Cl)cc1Cl)n1ccnc1`, the figure is 3.26% [at 35.3 µM]; as for `Cc1cc(O)c(C(C)(C)C)cc1Sc1cc(C(C)(C)C)c(O)cc1C`, 1.91%; as for `CN(C/C=C/C#CC(C)(C)C)Cc1cccc2ccccc12`, -19.3% [at 35.3 µM]. Consider `N/C(=N\N=C\c1ccc(Cl)cc1)N/N=C/c1ccc(Cl)cc1`, for which the “cytotoxicity” value was 0.77% [at 35.3 µM].
